In the library only some 1.4% were active in any assay of this set; here they are far more common.
3CLpro inhibitor: SARS-CoV 3CLpro protease inhibition; inhibition, % at 6 µM; P0C6X7; AID 1706; recombinant SARS-CoV 3CLpro, quenched FRET peptide cleavage; 0.14% of 290,000 active; in the data active means inhibition above about 12%
BJeLR lethal: kills HRASV12-expressing BJeLR cells. BJeLR (HRASV12) viability, CellTiter-Glo ATP luminescence, 48 h. AID 1554. 0.17% of 300,000 active. inhibition, % (no concentration beside the values); in the data active means inhibition above about 50%
CCHF vOTU inh-1: CCHFV vOTU protease inhibition. Pep-AMC fluorescence. inhibition, % at 11.5 µM. AID 651958. 0.55% of 370,000 active; further: 0% = vehicle wells with enzyme and 100% = no enzyme wells
DUSP3 inh: DUSP3 (human) phosphatase inhibition | AID 1654 | inhibition, % at 13.3 µM | P51452 | recombinant VHR phosphatase, pNPP absorbance | 0.52% of 290,000 active; in the data active means inhibition above about 50%
Target sequence (P51452 whole entry, looked up): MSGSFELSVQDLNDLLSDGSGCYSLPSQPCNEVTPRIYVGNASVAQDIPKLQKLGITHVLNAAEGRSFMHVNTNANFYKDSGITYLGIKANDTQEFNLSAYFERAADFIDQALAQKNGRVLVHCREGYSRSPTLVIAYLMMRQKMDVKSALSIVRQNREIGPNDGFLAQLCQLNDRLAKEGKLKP
MazF activator: increases E. coli MazEF RNase cleavage of RNA. P0AE70. FAM/BHQ RNA-DNA oligo cleavage fluorescence, 5 h. activation, % at 20 µM. 0.32% of 350,000 active. AID 504720; in the data active means activation above about 50%
Target sequence (P0AE70 whole entry, looked up): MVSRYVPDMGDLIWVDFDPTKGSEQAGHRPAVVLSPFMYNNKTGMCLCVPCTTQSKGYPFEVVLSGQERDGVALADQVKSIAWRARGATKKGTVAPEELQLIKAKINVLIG
CCHF vOTU inh-2: confirmation of CCHF virus vOTU protease inhibitors; shares compounds with CCHF vOTU inh-1; Recombinant CCHFV vOTU, Pep-AMC fluorescence; inhibition, % at 11.5 µM; 17% of 1,900 active; AID 686976
Numbers without * were called inactive; . = no result shown. Unless noted, no stated cut-off is given here; in the data, active means inhibition above about 30%; inactive means the rest.

SMILES	3CLpro inhibitor	BJeLR lethal	CCHF vOTU inh-1	DUSP3 inh	MazF activator	CCHF vOTU inh-2
CCCSc1nc2c(cnn2-c2ccccc2)c(=O)n1N	-1.6	3.0	8.3	1.4	17.1	.
O=C(Cn1c(=O)oc2ccccc21)N1CCCCC1	6.1	-9.0	7.1	-17.9	12.5	.
COC(=O)[C@@]12C[C@@H](CC(=O)NCc3cccc(C(F)(F)F)c3)C(=O)N(Cc3cccc4ccccc34)C1=CCC(C)(C)C2	.	.	30.9*	.	.	1.3
Cc1cccc(-n2ncc3c(NC(C)C)ncnc32)c1	-2.9	10.0	-2.3	9.1	3.5	.
CCc1ccccc1-c1cc(C(C)=O)c2n(c1=O)CCC2	.	.	0.8	.	.	.
Clc1nssc1=Nc1ccc(Br)cc1	1.6	6.7	0.7	13.1	-11.0	.
COc1cccc(S(=O)(=O)NCc2ccc(C(=O)NCc3ccco3)cc2)c1	-5.3	18.6	-13.2	-8.6	7.0	.
COc1cc(/C=N/NC(=O)C(Cc2c[nH]c3ccccc23)NC(=O)OCC(C)C)cc([N+](=O)[O-])c1O (stereo not drawn)	2.1	-6.7	24.9	6.8	1.7	.
C[C@@H]1CN([C@@H](C)CO)C(=O)CCCn2nncc2CO[C@H]1CN(C)C(=O)Nc1ccccc1C(F)(F)F	.	.	30.2*	.	2.4	-19.7
C[C@@H]1CN([C@@H](C)CO)C(=O)CCCn2nncc2CO[C@@H]1CN(C)C(=O)Nc1ccccc1C(F)(F)F	.	.	27.1	.	-0.7	.
CCOC(=O)[C@@]12CCCC3=C1N(CCC3)C(=O)[C@H]2CC(=O)N1CCN(C(=O)c2ccco2)CC1	.	.	3.3	.	.	.
COC(=O)[C@@]12CCCCC=C1N(CCc1ccc(Cl)cc1)C(=O)[C@H]2CC(=O)NCc1cccc2ccccc12	.	.	7.0	.	.	.
O=C1C(Cl)=C(NCCN2CCOCC2)C(=O)c2ccccc21	1.1	10.1	43.4*	22.5	9.6	62.1*
COC(=O)C1=C(C)N(Cc2cccc(C(F)(F)F)c2)C(=NCc2ccc(C(F)(F)F)cc2)NC1c1ccc(F)cc1 (stereo not drawn)	.	.	25.0	.	.	.
Oc1ccc(/C=N\Nc2cc(N3CCOCC3)nc(N3CCOCC3)n2)c(O)c1	-0.4	5.2	42.1*	-2.2	2.1	1.6
CCN(CCNc1ccc([N+](=O)[O-])c2cccnc12)S(=O)(=O)c1ccc(Cl)cc1	1.4	9.5	8.6	17.4	7.6	.
CCCCNc1c2c(nc3c(-c4ccccc4)c(C)nn13)CCC2	-0.3	2.3	30.1*	-12.0	-14.6	-60.8
Cc1cc(N/N=C/c2ccc(O)cc2O)nc(N2CCOCC2)n1	-0.3	11.1	14.2	8.8	-4.0	.
O=S(=O)(c1ccccc1Br)N(Cc1cn(Cc2ccccc2)nn1)C1CC1	.	.	13.2	.	.	.
C[C@H](CO)N1C[C@H](C)[C@@H](CN(C)Cc2ccc(-c3ccccc3)cc2)Oc2ncc(C#C[C@@H](C)O)cc2C1=O	.	.	32.8*	.	11.7	-24.7
COc1cc2c(cc1O)[C@@H]1Cc3ccc(OC)c(O)c3CN1CC2	.	.	105.1*	.	6.4	92.6*
Cc1cc(C)c(S(=O)(=O)Nc2nnc(CC(C)C)s2)c(C)c1	5.5	-4.7	30.0*	6.5	2.6	-16.9
CCOc1ccccc1NC(=O)COC(=O)c1ccccc1SCC(=O)N1CCCC1	.	1.8	36.7*	.	-5.5	-10.1
CC(C)Oc1ccc(CN2CCC2(C)C(=O)Nc2ccc3c(c2)OCO3)cc1 (stereo not drawn)	.	.	34.2*	.	.	-9.6
NC(=O)C1CCN(C2=C(Cl)C(=O)c3ccccc3C2=O)CC1	6.5	-3.7	57.7*	4.8	28.1	82.9*
SMILES	3CLpro inhibitor	BJeLR lethal	CCHF vOTU inh-1	DUSP3 inh	MazF activator	CCHF vOTU inh-2
C=CCN1C(=O)[C@@H](CC(=O)N2CCCCC2)[C@]2(C(=O)OC)CCCCC=C12	.	.	-5.4	.	.	.
Cn1c(=O)c2c(-c3ccccc3)n(-c3ccc(N)cc3)cc2n(C)c1=O	.	.	98.1*	.	.	92.2*
C/C(=N\NC(=O)c1ccccc1-n1cccc1)c1ccccn1	.	.	37.0*	.	5.4	-12.8
CCOC(=O)C(C(=O)OCC)c1cc(Br)c2noc3c2c1C(=O)c1ccccc1-3	-3.4	18.0	35.3*	-0.5	178.0*	11.1
Cc1nnc(N/N=C/c2c(Cl)cccc2Cl)n1N	8.1	-9.5	74.5*	2.0	-18.8	-7.9
CC(C)NC(=O)N(C)C[C@@H]1OCCCC[C@@H](C)Oc2ccc(NC(=O)Nc3ccc(F)cc3)cc2C(=O)N([C@H](C)CO)C[C@@H]1C	.	.	32.2*	.	.	-2.8
CCc1ccc(CN(C)C(=O)c2cc(COc3cc(C)c(Cl)c(C)c3)on2)nc1	5.3	2.4	30.1*	-6.0	-5.7	-5.6
O=C(CSc1nnc(-c2ccccc2)n1-c1ccccc1)Nc1ccc(Oc2ccccc2)cc1	.	.	-3.6	.	.	.
CCc1cc(C(=O)O)c(NC(=O)/C=C/c2ccc(OC)c(OC)c2)s1	5.7	-2.7	32.6*	13.0	2.0	8.8
CCCCCCCCN1C(=O)[C@H](CC(=O)NCc2ccc(OC)c(OC)c2)C[C@@]2(C(=O)OCC)CCCC=C12	.	.	39.1*	.	.	16.2
COC(=O)c1cc(-c2ccc(C)c(C)c2)c(=O)n2c1CCC2	.	.	0.7	.	.	.
O=C(Nc1cccc(C(F)(F)F)c1)OC1CC2CC1[C@H]1CCCCN1[C@H]2Cc1ccccc1 (stereo partly drawn)	.	.	11.3	.	.	.
O=C(COc1ccc(S(=O)(=O)NC2CCCCC2)cc1)NC1CCCCC1	3.9	-7.3	7.1	-4.6	-3.5	.
Cn1c(=O)cc(OCC(=O)N2CCN(c3ccccc3Cl)CC2)c2ccccc21	.	.	8.3	.	.	.
CCCCCCCCNS(=O)(=O)CC1NCc2ccc(C)cc21 (stereo not drawn)	.	.	-1.2	.	.	.
COc1cccc(N2CCN(C(=O)CSc3nc4ncccc4[nH]3)CC2)c1	.	.	-3.2	.	.	.
O=C(CCCn1c(=O)oc2ccccc21)N1CCc2ccccc2C1	-4.2	0.8	34.6*	14.7	3.7	-8.7
Cc1nnc(N/N=C/c2ccccc2O)n1N	2.0	-7.9	97.0*	6.3	4.8	-4.0
O=c1[nH]c(Nc2ccccc2Cl)cc2ccccc12	.	2.2	94.1*	.	4.7	-71.4
COC(=O)[C@@]12C[C@@H](CC(=O)NCc3ccc(OC)c(OC)c3)C(=O)N(Cc3ccco3)C1=CCC(C)(C)C2	.	.	36.9*	.	.	-11.2
C[C@H]1COc2cc(N3CCSCC3)ccc2S(=O)(=O)N1C	.	.	8.2	.	.	.
C=CC[C@@H](CC(=O)N(CCO)Cc1ccccc1)C(=O)N[C@H](COC(=O)[C@@H](CC=C)CC(=O)OC(C)(C)C)Cc1ccccc1	.	.	36.7*	.	-5.4	21.5

Source: PubChem BioAssay
